This is part of a sample that, as a whole, favours compounds with a hit. Of some 83,000 tested, about 20% had one in any assay.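 96-well plates, one dose, 48 hours. Percent growth reported; active if below 10.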 Values without a mark were called inactive. The source made the active and inactive calls.

For the experiment, the system named is UO-31 renal. In words: NCI-60 one-dose screen, 48 h (100 = growth as untreated, 0 = no growth, -100 = all killed). The following applies: 10 µM unless noted. As for the experimental part:
Growth inhibition of the UO-31 human tumor cell line is measured as a screen for anti-cancer activity. Cells are grown in 96 well plates and exposed to the test compound for 48 hours. Compounds are tested at a single concentration, which is 10^-5 M for most compounds. The reported endpoint is percent growth (GI% or GIPRCNT), where numbers from 0 - 100% represent growth inhibition, and numbers from -100% - 0 represent cell death. For example, a value of 40 represents 60% growth inhibition. A value of 0 means no net growth occurred over the course of the experiment. A value of -40 indicates 40% of cells at the beginning of the experiment died by the end of the experiment. A value of -100 means all cells are dead at the end of the experiment.
NCI-60 Human Tumor Cell Lines Screen was performed using the standard one-dose NCI protocol, which is described in more detail at https://dtp.cancer.gov/discovery_development/nci-60/default.htm.
Compounds with GIPRCNT values below 10 were considered active. Activity score was based on GIPRCNT using the following formula: […]
Score is 0 for GIPRCNT values of 100 or above, 50 for GIPRCNT values of 0, and 100 for GIPRCNT values of -100.
Turning to `COc1ccc2nc(NC(=O)CSc3nnc4n3S(=O)(=O)c3ccccc3N4C)sc2c1`, the growth was -72.5% (active).

In the case of `CCOC(=O)c1cc2c(=O)oc3ccccc3c2oc1=O`, the growth is 82.7%.

`O=C(O)CNC1=C(Cl)C(=O)c2ccccc2C1=O`: the growth is 58.9%.

With `COc1ccc2[nH]cc(-c3nc(-c4cn(C)c5c(Cl)nccc45)cs3)c2c1`, the growth was 36.6%.

With `CS(=O)(=O)Nc1cc(-c2ccc3ncnc(Nc4c(Cl)ccc5c4OCO5)c3c2)cnc1Cl`, the growth was -71.4% (active).

Turning to `O=C(Nc1ccc(-c2nc(N3CCOCC3)c3cccn3n2)cc1)Nc1cccnc1`, the growth is -9.74% (active).

On to `N=C(N)c1ccc(-c2ccc(-c3ccc(Cl)cc3)s2)nc1`, for which the growth was 44.6%.

With `COC(=O)/C(CCC=C(C)C)=C1\[C@@H](OC(C)=O)C[C@@]2(C)[C@H]1C[C@@H](O)[C@H]1[C@@]3(C)CC[C@H](NCCN)[C@@H](C)[C@@H]3CC[C@@]12C`, the growth is 69.4%.

Regarding `Cc1cc(=O)[nH]c2c(C#N)cnn12`, the growth was 83.8%.

For `CCn1c(=S)[nH]c2c(=O)n(C)c(=O)n(C)c21`, the growth is 93.9%.

As to `COc1ccc(-c2nc3c(c(-c4ccccc4)nn3-c3ccccc3)c(-c3ccc(N4CCOCC4)cc3)c2C#N)cc1`, the growth is 103%.

With `COc1ccc(NC(=O)c2sc3nc(C)c(C(=O)/C=C/c4cccc(OC)c4)cc3c2N)cc1`, the growth was 27.1%.

Take `CN(C)C1CCN(Cc2ccc(NC(=O)c3cncc(C#Cc4cnc(N)c5ncccc45)c3)cc2C(F)(F)F)CC1`: the growth is 89.3%.

On to `O=C(OCc1ccc2c(Cl)cc(Cl)c(O)c2n1)n1cncn1`, for which the growth was 15.2%.

For `COC(C(=O)[C@@H](O)[C@@H](C)O)[C@@H]1Cc2cc3cc(O[C@H]4C[C@@H](O[C@H]5C[C@@H](O)[C@H](O)C(C)O5)[C@H](O)C(C)O4)cc(O)c3c(O)c2C(=O)[C@H]1O[C@H]1C[C@@H](O[C@H]2C[C@@H](O[C@H]3C[C@@H](OC)[C@H](O)C(C)O3)[C@@H](O)C(C)O2)[C@H](O)C(C)O1` (stereo not given in full), the growth was 64.5%.

Take `C#CCOc1ccc2ncnc(Nc3cccc(NC(=O)C=C)c3)c2c1`: the growth is 41.3%.

Consider `Nc1nc2c([nH]1)c1[nH]c3ccccc3c1c1[nH]c3ccccc3c21`, for which the growth was 62.9%.

On to `COc1cc(-c2nc(SCCC(C)C)nc(Nc3ccccc3Cl)c2C#N)cc(OC)c1OC`, for which the growth was 69.7%.

For the compound `CN(Cc1ccc(C(F)(F)F)cc1)CC(O)C(=O)Nc1ccc(Cl)cc1` (stereo not given), the growth was 12.6%.

`CC(=O)n1nc(C(=O)OC(C)C)c2cc(C)c(C)cc21`: the growth was 94.4%.

In the case of `O=C(c1ccc(-c2ccccc2)cc1)c1ccc([N+](=O)[O-])cc1`, the growth is 97.5%.

As to `O=C1c2c(c3c4ccccc4[nH]c3c3ccc4ccccc4c23)C(=O)N1CCN1CCCCC1`, the growth was 39.7%.

Regarding `COP(=O)(OC)C(C)(C)CC(=O)CC(C#N)(C#N)C(C#N)C#N`, the growth was 85.1%.

With `CCCc1cc(NC)nc(S(=O)(=O)CC)n1`, the growth was 91.8%.

As to `COc1cc(CNS(=O)(=O)c2ccc(C)cc2)ccc1OCc1cn(-c2ccc(Br)cc2)nn1`, the growth is 69.3%.

For `C=C(C)[C@@H]1CC[C@]2(C(=O)OC)CC[C@]3(C)[C@H](CC[C@@H]4[C@@]5(C)C/C(=C/NC(N)=S)C(=O)C(C)(C)[C@@H]5CC[C@]43C)[C@@H]12`, the growth is 73.4%.

Consider `COC(=O)c1n[nH]c2ccc3nc(-c4cn[nH]c4C(F)(F)F)c4c(c3c12)CCCC4`, for which the growth is 29%.

With `Cc1nc(-c2ccccc2)cc2c(O)c(C(=O)NN)[nH]c(=O)c12`, the growth was 97.4%.

Consider `O=C1CC(N2C(=O)/C(=C/C(Cl)=C\c3ccc([N+](=O)[O-])cc3)SC2=S)C(=O)N1c1ccc(Cl)cc1` (stereo not given), for which the growth was -42.8% (active).

Turning to `Fc1cccc(CNc2c3ccccc3nc3ccccc23)c1F`, the growth is 40.1%.

For the compound `CCc1nc2c(=O)[nH]cnc2o1`, the growth is 75.7%.

Consider `CCCCN1C(=O)/C(=c2\sc3n(c2=O)C2C(NN=3)N(CC)C(=O)N2CC)c2ccccc21` (stereo not given), for which the growth was 18.4%.

With `O=C(CCC(=O)N/N=C/c1ccccc1O)N/N=C/c1ccccc1O`, the growth was 17.4%.

With `COC(=O)c1cc(-c2ccccc2)[nH]c1N/N=C/c1c(Cl)cccc1Cl`, the growth is 42.3%.

For the compound `O=CC1(C2(C=O)c3ccccc3-c3ccccc32)c2ccccc2-c2ccccc21`, the growth is -89.3% (active).

For the compound `CC[C@@H](C(=O)[C@@H](C)[C@@H](O)[C@H](C)[C@@H]1O[C@@H]([C@@H](CC)C(=O)NCCc2ccc(F)cc2)CC[C@@H]1C)C1O[C@]2(C=CC(=O)[C@]3(CC[C@@](C)([C@H]4CC[C@](O)(CC)[C@H](C)O4)O3)O2)[C@H](C)C[C@@H]1C` (stereo not given in full), the growth is 19.2%.

On to `Fc1ccc(Nc2nc3nonc3nc2Nc2ccc(I)cc2)cc1`, for which the growth was -7.55% (active).

Regarding `COc1cc(-c2nc(SCC(C)C)nc(Nc3cccc4ccccc34)c2C#N)cc(OC)c1OC`, the growth was 67.9%.

Regarding `COc1ccc(-c2nnc3n(C)c(=O)c4ccccc4n23)cc1N`, the growth is 44.3%.

On to `COc1ccc(C(=O)C2C(c3ccc(OC)cc3)CN(C)C23C(=O)Nc2ccccc23)cc1` (stereo not given), for which the growth is 70.3%.
